From the supplement of paper PMC10849652
Targets with a hit are over-represented here; the source holds about 8,800 in all. About 0.5% of all pairs of compound and target were hits.

Experiments:
Experiment in all cases: log2 fold change, soluble protein after heating vs DMSO (PISA); higher = thermal stabilisation; K562 lysate, 10 uM; active = over 0.2 and 3.5 SD of the protein, either way, in both replicates (recomputed)
[1] = compound: CC1=C2C(=CC=C1)N=C(N(C2=O)C3=CC=CC=C3C)CN4C=NC5=C(N=CN=C54)N
Summary of the method: (§1)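 Values give the log-two fold change in thermal stability against solvent controls, from duplicates. Crude K562 extract at 1 mg/mL protein, made by dounce homogenisation in PBS pH 7.4 with 1 mM MgCl2, was treated with 10 μM compound for 30 min. After 3 min heating across 48°C-58°C, aliquots were pooled, adjusted to 0.5% NP-40 at 4°C and centrifuged at 21,000xg for 90 min. The supernatant was measured by TMTpro 16plex LC-MS/MS with channel sums equalised.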

[2] = compound: C1=CC=C(C=C1)[C@H](COC2=CC3=C(C=C2)NC(=O)N3)NC(=O)C4=CC=CN(C4=O)CC5=CC(=C(C=C5)F)F
Summary of the method: as §1

[3] = compound: CC1=C(SC2=C1C(=N[C@H](C3=NN=C(N32)C)CC(=O)N)C4=CC=C(C=C4)Cl)C
Summary of the method: as §1

[4] = compound: Cc1sc2c(c1C)C(c1ccc(Cl)cc1)=N[C@@H](CC(=O)OC(C)(C)C)c1nnc(C)n1-2
Summary of the method: as §1

[5] = compound: c1ccc([C@@H]2C[C@H]2NC2CCNCC2)cc1
Summary of the method: as §1

Measured: log2 fold change

HNRNPM (UniProt M0R019)
inactive: [1] -0.116

KARS1 (UniProt Q15046)
Sequence of UniProt Q15046 (Q15046 whole entry, looked up): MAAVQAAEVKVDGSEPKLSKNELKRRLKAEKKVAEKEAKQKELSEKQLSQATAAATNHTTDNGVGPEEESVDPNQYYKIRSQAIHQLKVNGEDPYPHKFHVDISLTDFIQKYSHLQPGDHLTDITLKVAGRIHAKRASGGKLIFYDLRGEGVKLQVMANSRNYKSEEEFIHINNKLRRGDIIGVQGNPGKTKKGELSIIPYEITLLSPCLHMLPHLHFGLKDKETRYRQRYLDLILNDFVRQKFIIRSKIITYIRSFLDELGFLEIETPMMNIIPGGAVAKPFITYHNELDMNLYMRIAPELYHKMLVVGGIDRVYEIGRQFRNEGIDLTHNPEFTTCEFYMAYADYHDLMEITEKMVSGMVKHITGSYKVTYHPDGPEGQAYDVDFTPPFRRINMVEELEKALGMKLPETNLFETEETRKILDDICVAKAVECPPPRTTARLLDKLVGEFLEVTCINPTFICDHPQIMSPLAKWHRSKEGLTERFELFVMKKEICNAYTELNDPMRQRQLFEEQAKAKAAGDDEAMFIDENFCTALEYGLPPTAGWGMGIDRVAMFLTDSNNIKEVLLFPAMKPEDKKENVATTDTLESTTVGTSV
inactive: [2] 0.005 | [3] 0.019 | [1] 0.002 | [4] 0.045 | [5] 0.045

HECW2 (UniProt Q9P2P5)
Sequence of UniProt Q9P2P5 (Q9P2P5 whole entry, looked up): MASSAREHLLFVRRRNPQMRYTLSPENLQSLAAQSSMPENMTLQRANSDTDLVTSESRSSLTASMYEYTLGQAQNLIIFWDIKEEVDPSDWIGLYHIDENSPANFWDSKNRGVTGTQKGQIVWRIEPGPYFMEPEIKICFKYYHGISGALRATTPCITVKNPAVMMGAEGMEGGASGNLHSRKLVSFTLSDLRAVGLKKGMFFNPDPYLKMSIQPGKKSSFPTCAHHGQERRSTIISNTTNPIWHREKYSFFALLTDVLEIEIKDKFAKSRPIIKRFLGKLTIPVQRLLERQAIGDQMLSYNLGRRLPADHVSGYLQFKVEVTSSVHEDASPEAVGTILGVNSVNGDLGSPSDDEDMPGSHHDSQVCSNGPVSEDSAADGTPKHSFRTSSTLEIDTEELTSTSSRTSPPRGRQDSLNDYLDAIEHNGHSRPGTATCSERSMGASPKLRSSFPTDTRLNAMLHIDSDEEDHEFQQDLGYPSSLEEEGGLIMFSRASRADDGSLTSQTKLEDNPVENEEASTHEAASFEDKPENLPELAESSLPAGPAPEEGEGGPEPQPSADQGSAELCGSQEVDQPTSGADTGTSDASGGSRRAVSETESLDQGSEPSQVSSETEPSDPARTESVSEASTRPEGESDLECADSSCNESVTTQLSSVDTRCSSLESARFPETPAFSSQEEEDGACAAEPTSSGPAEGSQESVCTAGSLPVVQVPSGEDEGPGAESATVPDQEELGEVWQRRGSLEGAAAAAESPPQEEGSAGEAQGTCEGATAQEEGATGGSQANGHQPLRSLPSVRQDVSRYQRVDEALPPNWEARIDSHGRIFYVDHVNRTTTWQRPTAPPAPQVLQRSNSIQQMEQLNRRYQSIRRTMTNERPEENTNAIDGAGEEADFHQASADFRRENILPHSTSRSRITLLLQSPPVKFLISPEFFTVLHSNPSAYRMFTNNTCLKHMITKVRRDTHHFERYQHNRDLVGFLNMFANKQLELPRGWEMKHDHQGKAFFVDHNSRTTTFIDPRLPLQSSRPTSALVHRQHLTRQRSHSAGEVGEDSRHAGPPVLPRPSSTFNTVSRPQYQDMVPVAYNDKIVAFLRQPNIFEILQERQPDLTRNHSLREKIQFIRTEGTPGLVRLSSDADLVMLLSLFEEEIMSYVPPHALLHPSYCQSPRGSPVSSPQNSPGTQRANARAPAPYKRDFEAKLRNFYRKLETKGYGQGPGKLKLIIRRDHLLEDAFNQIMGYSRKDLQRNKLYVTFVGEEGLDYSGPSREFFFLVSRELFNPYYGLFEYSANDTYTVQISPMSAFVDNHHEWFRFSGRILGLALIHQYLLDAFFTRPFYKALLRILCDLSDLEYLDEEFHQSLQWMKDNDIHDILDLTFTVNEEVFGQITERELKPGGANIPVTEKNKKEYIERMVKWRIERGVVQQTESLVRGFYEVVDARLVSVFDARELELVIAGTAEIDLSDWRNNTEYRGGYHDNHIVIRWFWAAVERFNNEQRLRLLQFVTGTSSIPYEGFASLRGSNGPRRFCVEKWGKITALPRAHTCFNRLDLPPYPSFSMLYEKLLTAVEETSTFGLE
inactive: [1] -0.048 | [4] -0.093

GPN2 (UniProt Q9H9Y4)
Sequence of UniProt Q9H9Y4 (Q9H9Y4 whole entry, looked up): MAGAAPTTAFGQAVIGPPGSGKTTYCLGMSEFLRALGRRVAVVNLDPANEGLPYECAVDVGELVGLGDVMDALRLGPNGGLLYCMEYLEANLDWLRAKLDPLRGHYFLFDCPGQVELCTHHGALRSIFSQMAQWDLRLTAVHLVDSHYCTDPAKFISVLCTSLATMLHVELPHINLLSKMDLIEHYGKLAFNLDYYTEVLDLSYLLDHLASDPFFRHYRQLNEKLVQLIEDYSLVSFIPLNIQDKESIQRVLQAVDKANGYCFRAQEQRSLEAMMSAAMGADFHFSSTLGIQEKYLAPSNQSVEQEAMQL
inactive: [1] 0.07 | [4] 0.057 | [5] -0.034

ISL2 (UniProt Q96A47)
Sequence of UniProt Q96A47 (Q96A47 whole entry, looked up): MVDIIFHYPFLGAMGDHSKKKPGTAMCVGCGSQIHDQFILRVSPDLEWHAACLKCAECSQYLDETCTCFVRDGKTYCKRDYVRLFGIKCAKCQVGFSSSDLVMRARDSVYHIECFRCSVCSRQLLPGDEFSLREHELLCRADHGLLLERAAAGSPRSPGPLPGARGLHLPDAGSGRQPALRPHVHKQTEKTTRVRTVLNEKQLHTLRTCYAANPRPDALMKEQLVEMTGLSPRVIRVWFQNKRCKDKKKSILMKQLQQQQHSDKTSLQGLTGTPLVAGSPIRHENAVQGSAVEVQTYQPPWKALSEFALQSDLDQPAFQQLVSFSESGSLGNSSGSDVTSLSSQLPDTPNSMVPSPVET
inactive: [2] 0.038 | [3] 0.058 | [4] -0.063 | [5] 0.207

IGFBP4 (UniProt P22692)
Sequence of UniProt P22692 (P22692 whole entry, looked up): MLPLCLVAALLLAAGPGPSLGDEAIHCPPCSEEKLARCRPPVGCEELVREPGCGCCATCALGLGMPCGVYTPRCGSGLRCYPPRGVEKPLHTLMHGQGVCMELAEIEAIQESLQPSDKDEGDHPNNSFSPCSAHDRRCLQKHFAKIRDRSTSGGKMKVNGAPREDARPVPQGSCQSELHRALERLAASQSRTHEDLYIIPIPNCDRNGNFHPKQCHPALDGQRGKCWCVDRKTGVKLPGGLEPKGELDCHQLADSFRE
inactive: [2] 0.135 | [3] -0.099 | [4] -0.032 | [5] -0.171

GIPC3 (UniProt Q8TF64)
Sequence of UniProt Q8TF64 (Q8TF64 whole entry, looked up): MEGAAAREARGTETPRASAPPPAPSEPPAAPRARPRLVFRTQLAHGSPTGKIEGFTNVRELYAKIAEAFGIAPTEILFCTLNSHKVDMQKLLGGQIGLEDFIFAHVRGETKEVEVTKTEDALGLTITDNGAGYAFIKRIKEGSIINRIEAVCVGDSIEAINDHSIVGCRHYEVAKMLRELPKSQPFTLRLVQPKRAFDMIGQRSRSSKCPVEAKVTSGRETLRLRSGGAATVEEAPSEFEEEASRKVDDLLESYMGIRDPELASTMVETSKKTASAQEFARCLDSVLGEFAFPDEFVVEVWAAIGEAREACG
inactive: [2] -0.002 | [3] 0.042 | [4] 0.013 | [5] -0.075

GYPA, A0A2R8Y7F9
inactive: [2] -0.088 | [3] -0.151 | [5] -0.163

HSPA8 (UniProt E9PN89)
inactive: [2] 0.003 | [3] 0.044 | [4] -0.219 | [5] -0.393

ITPRIP (UniProt Q8IWB1)
inactive: [4] 0.054

GTPBP6 (UniProt O43824)
Sequence of UniProt O43824 (O43824 whole entry, looked up): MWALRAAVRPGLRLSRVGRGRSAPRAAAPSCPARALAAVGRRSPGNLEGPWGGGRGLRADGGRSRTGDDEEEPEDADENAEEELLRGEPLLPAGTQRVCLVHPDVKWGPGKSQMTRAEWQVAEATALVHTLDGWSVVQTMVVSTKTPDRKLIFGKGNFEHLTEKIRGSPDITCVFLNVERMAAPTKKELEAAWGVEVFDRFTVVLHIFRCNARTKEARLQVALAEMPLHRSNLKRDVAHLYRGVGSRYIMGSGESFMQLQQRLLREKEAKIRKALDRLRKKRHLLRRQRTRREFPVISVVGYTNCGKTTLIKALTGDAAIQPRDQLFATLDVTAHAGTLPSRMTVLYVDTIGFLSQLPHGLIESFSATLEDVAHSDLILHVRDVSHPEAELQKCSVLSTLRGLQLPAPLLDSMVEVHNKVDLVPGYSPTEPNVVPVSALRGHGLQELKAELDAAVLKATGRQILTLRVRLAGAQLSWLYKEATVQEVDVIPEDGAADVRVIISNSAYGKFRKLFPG
inactive: [1] 0.385 | [4] -0.439 | [5] 0.118

KATNBL1 (UniProt Q9H079)
Sequence of UniProt Q9H079 (Q9H079 whole entry, looked up): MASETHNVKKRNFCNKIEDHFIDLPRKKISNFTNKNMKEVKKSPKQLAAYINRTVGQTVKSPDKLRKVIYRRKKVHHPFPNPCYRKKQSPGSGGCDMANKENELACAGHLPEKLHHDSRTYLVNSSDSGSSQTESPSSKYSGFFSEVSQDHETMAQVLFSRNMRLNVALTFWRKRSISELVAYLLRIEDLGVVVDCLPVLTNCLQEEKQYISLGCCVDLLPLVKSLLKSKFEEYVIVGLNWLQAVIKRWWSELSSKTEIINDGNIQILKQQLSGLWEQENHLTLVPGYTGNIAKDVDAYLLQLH
inactive: [1] -0.111 | [4] -0.012 | [5] -0.071

HMGCL (UniProt P35914)
Sequence of UniProt P35914 (P35914 whole entry, looked up): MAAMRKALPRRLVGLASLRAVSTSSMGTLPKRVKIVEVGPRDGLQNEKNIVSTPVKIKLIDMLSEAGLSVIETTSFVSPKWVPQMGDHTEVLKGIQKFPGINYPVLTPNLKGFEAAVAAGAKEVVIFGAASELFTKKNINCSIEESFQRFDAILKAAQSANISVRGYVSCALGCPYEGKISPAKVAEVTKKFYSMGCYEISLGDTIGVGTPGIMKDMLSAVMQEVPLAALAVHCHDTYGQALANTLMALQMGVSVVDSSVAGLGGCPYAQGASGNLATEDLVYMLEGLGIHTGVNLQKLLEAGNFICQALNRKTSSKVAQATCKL
inactive: [2] 0.057 | [3] -0.017 | [1] 0.058 | [4] 0.046 | [5] 0.006
